According to PubChem BioAssay (NCI):
This is part of a sample that, as a whole, favours compounds with a hit. Of some 83,000 tested, about 20% had one in any assay.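 The endpoint reported here, percent growth, reads 100 for growth as untreated, 0 for no net growth and -100 for all cells dead.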 Unmarked numbers belong to inactive results. Active and inactive are the calls of the source. Rule for the calls: active = growth percent below 10; inactive = the rest.

Assays:
Test in all cases: NCI-60 one-dose screen, 48 h (100 = growth as untreated, 0 = no growth, -100 = all killed)
Conditions in all cases: 10 µM unless noted
[1] = tested on: SR leukemia
[2] = tested on: RPMI-8226 leukemia
[3] = tested on: OVCAR-8 ovarian
[4] = tested on: OVCAR-5 ovarian
[5] = tested on: OVCAR-4 ovarian
[6] = tested on: SK-OV-3 ovarian
[7] = tested on: IGROV1 ovarian
[8] = tested on: OVCAR-3 ovarian
[9] = tested on: HS 578T breast
[10] = tested on: NCI/ADR-RES ovarian

Row | SMILES | growth [1] | growth [2] | growth [3] | growth [4] | growth [5] | growth [6] | growth [7] | growth [8] | growth [9] | growth [10]
1 | N/C(=N\c1nc2ccccc2s1)NC(=NC1CCCCC1)NC1CCCCC1 | 8.88% (active) | -30.4% (active) | 4.41% (active) | 24.6% | 26.7% | 74.9% | 14.4% | 57.6% | 37.8% | 15%
2 | CCN(CC)S(=O)(=O)c1ccc(S(=O)(=O)N2CCC[C@@H](C(=O)N3CCN(C(=O)OC(C)(C)C)CC3)C2)cc1 | 31.7% | 53.7% | 63.3% | 102% | 26.1% | 90.5% | 86.1% | 73.5% | 87.2% | 62%
3 | COc1ccc(C2=CN3CC=CCC3CC2=O)cc1 (stereo not given) | 90.3% | 97.9% | 91% | 106% | 109% | 106% | 111% | 102% | 98.3% | 107%
4 | COc1cc(Nc2c3ccc(Cl)cc3nc3ccc(OC)cc23)c2ncccc2c1 | 19.8% | 55.5% | 46.1% | 70.2% | 20.3% | 52.5% | 32.2% | 33.9% | 65.1% | 53.9%
5 | Nc1c(C(=O)O)cc(Cl)cc1[N+](=O)[O-] | 109% | 104% | 92.7% | 90.4% | 99.5% | 101% | 100% | 105% | 101% | 97.8%
6 | O=C1CC2C=CCN2C=C1NC(=O)C1CCCCC1 (stereo not given) | 103% | 107% | 109% | 102% | 105% | 111% | 105% | 98.9% | 105% | 98.5%
7 | Clc1ccc(-c2nc(-c3c[nH]c4ncccc34)cs2)cc1 | 85.4% [100 µM] | 91.4% [100 µM] | 29.7% [100 µM] | 73.7% [100 µM] | 28.3% [100 µM] | 29.3% [100 µM] | 72.7% [100 µM] | 68.7% [100 µM] | 44.3% [100 µM] | 41.2% [100 µM]
8 | COc1cccc(/C=C/C(=O)c2cc3c(N)c(C(=O)Nc4ccccc4C)sc3nc2C)c1 | 10.8% | -20.8% (active) | -33.9% (active) | 87.2% | 70.9% | 104% | 19.4% | 3.31% (active) | 13.9% | 10.1%
9 | Cc1cc2nc3c4ccccc4n(CCN(C)C)c3nc2cc1C | 4.17% (active) | -19.7% (active) | 6.84% (active) | 15.6% | -1.33% (active) | 13.3% | 5.07% (active) | 18% | 3.81% (active) | 6.55% (active)
10 | CN(C)c1ccc(/C=C/C(=O)c2ccccc2)cc1 | 25.1% | 76.4% | 93.1% | 113% | 101% | 96.9% | 99.2% | 90.2% | 98.4% | 81.3%
11 | CCCCCCCCn1ccc2cc(NC(=O)Cn3cc(CN4CCCCCC4)nn3)ccc21 | -13.1% (active) | -9.08% (active) | 30% | 35.6% | 51% | 97.6% | 52.2% | 10.1% | 65.7% | 55.1%
12 | COC(=O)C1=C(C(=O)Nc2cccnc2)C2OC1(C(Cc1ccccc1)Oc1ccccc1)C1OC21 (stereo not given) | -23.7% (active) | -11.8% (active) | 86.4% | 79.7% | 75% | 98.3% | 77.7% | -53.5% (active) | 101% | 103%
13 | O=c1nc(Nc2nc3ccccc3s2)[nH]c(=O)c2ccccc12 | 90.7% | 106% | 103% | 107% | 102% | 64.3% | 100% | 109% | 109% | 103%
14 | COc1ccc(Nc2ncc(C(N)=O)c(NCCCNC(=O)C3CCC3)n2)cc1 | 65.1% | 72.9% | 62.6% | 109% | 81% | 36.6% | 66.8% | 88.8% | 71.5% | 100%
15 | COC(=O)c1c2c(n3ccc(C)cc13)C(=O)c1ccccc1C2=O | 45.9% | 61.1% | 60.2% | 116% | 81.7% | 103% | 64.5% | 67.6% | 77.7% | 72.8%
16 | N#CC(C#N)N=Nc1ccc(Cl)cc1Cl | 48.1% | 50.8% | 94% | 104% | 71.4% | 77% | 89.5% | 62% | 103% | 103%
17 | CCN(CC)CCCC(C)Nc1ccc2cc(OC)ccc2n1 (stereo not given) | 120% | 97% | 99.8% | 109% | 62% | 113% | 105% | 98.8% | 99.9% | 108%
18 | CCNc1nc(-c2ccc(F)cc2)c(C#N)c(=O)n1C | 50.3% | 91.8% | 73.8% | 56% | 55.2% | 55.9% | 54.1% | 59.1% | 37.5% | 67.1%
19 | N#Cc1c(-c2cccc([N+](=O)[O-])c2)cc(-c2ccc(Nc3nc(Nc4ccc(F)cc4)nc(Nc4ccc(F)cc4)n3)cc2)nc1N | 62.9% | 52.3% | 89.1% | 102% | 114% | 143% | 90.9% | 100% | 87.9% | 101%
20 | CNC(=O)c1cc(Oc2ccc3nc(NC(=O)Nc4ccc(Cl)c(Cl)c4)sc3c2)ccn1 | 15.4% | 63% | -34.6% (active) | 85.6% | -39.9% (active) | 73.5% | 54.6% | 24.7% | -2.92% (active) | -17.7% (active)
21 | CC(C)[C@@]12C[C@@H](OC(=O)COC(=O)c3ccccc3)[C@@](C)(O1)[C@@H]1CC[C@@H](C)[C@H]1[C@@H]2OC(=O)/C=C/c1ccccc1 | 78.6% | 85.3% | 31.7% | 95.7% | 87.2% | 88.1% | 114% | 94.8% | -14.4% (active) | 25.2%
22 | N#Cc1nc2c(S(=O)(=O)c3ccccc3)c(N)n(Cc3cccnc3)c2nc1C#N | 36.1% | 99.2% | 70.9% | 96.5% | 92.4% | 76.9% | 46.1% | 73.4% | 59.5% | 94.6%
23 | Oc1c(Cl)cc(Cl)c2ccc(Cn3cc(-c4cccc(C(F)(F)F)c4)nn3)nc12 | -15.6% (active) | 8.24% (active) | 80% | 94.5% | 65.9% | 107% | 85.2% | 15% | 74.9% | 104%
24 | CC(C)(CO)N(CCO)CCO | 99.5% | 95% | 110% | 93.1% | 110% | 109% | 113% | 112% | 113% | 102%
25 | Fc1ccc(CNc2c3ccccc3nc3ccccc23)cc1 | 6.59% (active) | -0.445% (active) | 22.3% | 38.5% | 33.2% | 39.9% | 21.9% | 38.7% | 39.5% | 29.7%
26 | COc1cc2cc(Oc3ccc(NC(=O)Nc4ccccc4)cc3)c(C)nc2cc1OCCN1CCCCC1 | -25.9% (active) | 44.3% | 46.5% | 119% | 83.1% | 110% | 92.3% | 101% | 70.4% | 90.5%
27 | Cc1cc(N2CCN(C)CC2)nc(NCc2cc(Nc3ccnc4cc(Cl)ccc34)ccc2F)n1 | -32% (active) | -29.6% (active) | 6.32% (active) | -3.76% (active) | 14.9% | 23% | 10.4% | -46.8% (active) | 11% | 18.7%
28 | Cn1ccnc1C(=O)/C=C/c1ccc(C(=O)Nc2ccc(F)cc2)cc1 | 2.09% (active) | -17.1% (active) | 18.3% | 21.4% | 28.5% | 59.1% | 7.02% (active) | 10.8% | 40.9% | 11.2%
